Laboratory results from PubChem BioAssay (NCI).
“And” between values parts separate entries of the source, which are not always exact repeats. Equal values may be shown once. This is part of a sample that, as a whole, favours compounds with a hit. Of some 83,000 tested, about 20% had one in any assay.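 Step 1: grow cells in 96-well plates. Step 2: add test compound at a single concentration. Step 3: incubate 48 h. Step 4: record percent growth.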 Unmarked numbers belong to inactive results. The source made the active and inactive calls. How the source made its calls: active means growth percent below 10; inactive means the rest.

test system: MDA-MB-468 breast; experiment: NCI-60 one-dose screen, 48 h (100 = growth as untreated, 0 = no growth, -100 = all killed); conditions: 10 µM unless noted

Structure (SMILES)	growth
CCOC(=O)CSc1ncnc2c1c(-c1ccccc1)c(-c1ccccc1)n2-c1ccc(C)cc1	51.9%
Cc1ccc(C(O)C2=CC(=O)c3ccccc3C2=O)cc1 (centres undefined)	96.5%
CCCC1=NNC(=O)C1	115%
COC(=O)C1=C(C(=O)OC)C23C=C(C)C1C2=C(C)C1(CC1)[C@@](C)(O)C3=O (some centres undefined)	-54.2% (active)
Cn1cc(-c2nonc2-c2cn(C)c3ccc(F)cc23)c2cc(F)ccc21	60.1%
N#Cc1c(-c2cccc(F)c2)cc(-c2cccnc2)[nH]c1=O	106%
Oc1ccc(CSc2nnc(-c3cnccn3)n2-c2ccccc2)c2cccnc12	5.53% (active)
Cc1ccc(C(=O)N/N=C/c2cccc([N+](=O)[O-])c2)cn1	89.5%
NNc1ccc(Cl)cc1Cl	91.5%
COC(=O)[C@]12CC[C@@H](C)[C@H](C)[C@@H]1C1=CC[C@@H]3[C@@]4(C)C(C=O)=C[C@@](C)(COC(=O)c5ccco5)[C@@H]4[C@H](O)C[C@@]3(C)[C@]1(C)CC2	-12.1% (active)
O=c1c2cccc(F)c2sc2c(N3CCNCC3)nc3ccccc3c12	37.2%
O=C(N/N=C\c1cc(Br)cc(Br)c1O)N/N=C/c1cc(Br)cc(Br)c1O	57.7%
N#C/C(=C\c1ccc[nH]1)c1cc2ccccc2[nH]1	-3.15% (active)
Cc1cc(C)c(-c2c(O)c(Br)c(-c3c(C)cc(C)c(Br)c3C)c(O)c2Br)c(C)c1Br	48.9%
O=S(=O)(Nc1ccc2c(c1)OC(F)(F)O2)c1ccc(-c2cnc(C3CC3)o2)cc1	15.3%
N#Cc1c(-c2ccc(Cl)cc2)nc(NCCO)[nH]c1=O	119%
CCN(CC)CCOc1ccc2ccc(=O)oc2c1	86%
Nc1cccc(-c2ccc(COc3ccc(CC4SC(=O)NC4=O)cc3)cc2)c1 (centres undefined)	29.4%
O=C(/C=C/C12c3ccccc3C(c3ccccc31)C1C(=O)NC(=O)C12)c1ccc(Br)cc1 (centres undefined)	42.7%
IP(CCCCCCCCCCSc1n(Cc2ccc3ccccc3c2)c(-c2ccccc2)c(-c2ccccc2)[n+]1Cc1ccc2ccccc2c1)(c1ccccc1)(c1ccccc1)c1ccccc1	-75.3% (active)

Structure (SMILES)	growth
Cc1ccc(/C=C/C(=O)c2ccc(-n3cc(CN4CCN(c5cc6c(cc5F)c(=O)c(C(=O)O)cn6C5CC5)CC4)nn3)cc2)cc1	77.1%
C#CCO[C@H]1CC[C@H](OCC#C)[C@@H]2[C@H]1[C@H]1C[C@@H]3[C@@]4(C)CCC[C@@](C)(C(=O)OC)[C@@H]4CC[C@@]23C=C1C(C)C	91.3%
COc1ccc(C(=O)Nc2nc(-c3ccc(Cl)cc3)cs2)cc1	95.9%
COc1ccc(-c2nc(SC(C)C)nc(NNC(N)=S)c2C#N)cc1	21.2%
Cc1ccc(CSCc2ccc(C(=O)NC3CC3)o2)cc1	49.2%
CCN(CC)CC(=O)Nc1ccc2ncnc(Nc3ccc(Oc4cccc(F)c4)c(Cl)c3)c2c1	13.6%
CCN1C(=O)N(CC)C2C1NN=c1s/c(=C3\C(=O)N(C(C)C)c4ccccc43)c(=O)n12 (centres undefined)	16.5%
Clc1ccc(I)c2ccccc12	107%
Nc1nc2c(c3cnccc13)C(c1ccc(Cl)c(Cl)c1)Cc1cnccc1-2 (centres undefined)	-42.2% (active)
CCc1ccc(Cc2cnc(NC(=O)c3cc(C)oc3C)s2)cc1	9.5% (active)
C=CCc1c(O)c(C(=O)/C=C/c2ccc(Cl)cc2)c(OC)c2ccoc12	19.9%
O=C(/C=C/c1ccccc1Cl)Nc1ncc(Cc2cc(Cl)ccc2Cl)s1	22.8%
Cc1nnc(NS(=O)(=O)c2ccc(N=Nc3ccc(N)nc3N)cc2)s1	120% and 132%
O=C(O)c1cccc2oc(-c3ccccc3O)nc12	35.2%
COc1cc(COC(=O)CCCCC[P+](c2ccccc2)(c2ccccc2)c2ccccc2)c(OC)c2c1OCO2	-2.4% (active)
Oc1c(Cl)c2ccccc2c2ccccc12	112%
O=[N+]([O-])c1ccc(/C=N\Nc2ccccc2)cc1	94.7%
CNC(=O)c1c(NC(=O)c2cccc(C(F)(F)F)c2F)sc2c1CCC(=O)C2	0.936% (active)
Cc1cccnc1NC(=S)Nc1ncccc1C	71.9%
